Results filed as inconclusive are left out. Calls of active or inactive are those of the source. Calls follow the shape of the dose curve; as a rule, active = well fitted inhibition curve with a large enough effect; inconclusive = small, poorly fitted or top-dose-only effect; inactive = flat fitted curve, though single readings scatter.

The text below walks through data of PubChem BioAssay (NCATS).

Test in all cases: qHTS profiling for inhibitors of Plasmodium falciparum proliferation (AID 504749); also: nearly all actives have a fitted effect of over 60% in size
Settings in all cases: P. falciparum in erythrocytes, SYBR Green DNA, 72 h; series mostly up to 28.7 µM
Background: In qHTS, concentration-response curves come from the screen itself.

Experiment [1] relates to CP238. The procedure, abridged:
(§1)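 Parasite proliferation within erythrocytes, 72 h exposure. Endpoint: SYBR Green I fluorescence after overnight lysis at room temperature. Controls: 0.29 uM artemisinin, DMSO.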

The test system of experiment [2] is CP247. In short, it runs like this: as §1
The subject of experiment [3] is CP250. The procedure, abridged:
as §1

Experiment [4] deals with CP252. In short, it runs like this:
as §1

The subject of experiment [5] is CP256. The procedure, abridged: as §1
Experiment [6] relates to CP260. The procedure, abridged:
as §1

Experiment [7] deals with CP262. In short, it runs like this:
as §1

In experiment [8] the test system is CP265. In short, it runs like this: as §1
The subject of experiment [9] is CP266. The procedure, abridged: as §1
In experiment [10] the test system is CP268. The procedure, abridged: as §1
Potency is read from the fitted curve at half-maximal effect.

As to `C=CCN1C(=O)C(CC(C)C)NC1=S` (centres undefined), the Potency result in experiment [1], in experiment [2], in experiment [3], in experiment [4], in [5] and in experiment [6] was “inactive” each time. In addition, the Potency entry in experiment [7], in experiment [8], in experiment [9] and in experiment [10] was “inactive” in each case.
On to `Cc1ccc(O)c(-n2nc3ccccc3n2)c1`, for which the Potency result in experiment [1], in [2], in experiment [3], in [4], in [5] and in experiment [6] was “inactive” each time. The Potency result in experiment [7], in [8], in experiment [9] and in experiment [10] was “inactive” throughout.
In the case of `CC(C(=O)O)c1ccc2c(c1)[nH]c1ccc(Cl)cc12` (centres undefined), the Potency result in [1], in [2], in experiment [3], in experiment [4], in experiment [5] and in experiment [6] was “inactive” in each case. The Potency entry in [7], in [8], in experiment [9] and in experiment [10] was “inactive” in each case.
As to `Cc1[nH]cnc1CN1CCc2c(c3ccccc3n2C)C1=O`, the Potency entry in [1], in experiment [2], in [3], in [4], in experiment [5] and in [6] was “inactive” each time. The Potency result in [7], in experiment [8], in experiment [9] and in [10] was “inactive” throughout.
In the case of `O=C(O)[C@H](O)[C@@H](O)[C@H](O)[C@H](O)CO`, the Potency result in experiment [1], in experiment [2], in [3], in [4], in experiment [5] and in experiment [6] was “inactive” each time. Also, the Potency entry in [7], in [8], in experiment [9] and in experiment [10] was “inactive” in each case.
Consider `c1ccc2sc(SN3CCOCC3)nc2c1`, for which the Potency result in experiment [1], in experiment [2], in experiment [3], in experiment [4], in experiment [5] and in experiment [7] was “inactive” throughout. Also, the Potency entry in experiment [8], in experiment [9] and in [10] was “inactive” throughout.
As for `CCOC(=O)c1ccccc1O`, the Potency entry in [1], in [2], in [4], in [5], in [6] and in experiment [7] was “inactive” each time. Moreover, the Potency entry in [8], in experiment [9] and in experiment [10] was “inactive” each time.
Regarding `Nc1ccc(O)c(C(=O)O)c1`, the Potency entry in experiment [1], in experiment [2], in experiment [3], in [4], in experiment [5] and in experiment [6] was “inactive” each time. The Potency result in experiment [7], in [8] and in experiment [10] was “inactive” throughout.
Take `O=C(O)c1cc(O)c(O)c(O)c1`: the Potency result in [1], in experiment [4], in experiment [5], in experiment [8], in experiment [9] and in [10] was “inactive” each time. In addition, in experiment [3], the Potency was 5.62 µM (active).
In the case of `O=C(CCN1CCN(CCO)CC1)N1c2ccccc2Sc2ccc(C(F)(F)F)cc21`, the figures for the Potency in [5], in experiment [6] and in experiment [8] were 11.2 µM (active), 11.2 µM (active) and 3.98 µM (active), respectively. In [10], the Potency result was “inactive”.
Consider `c1ccc2sc(SSc3nc4ccccc4s3)nc2c1`, for which the Potency entry in [1], in experiment [2], in experiment [3], in [4], in experiment [5] and in experiment [6] was “inactive” throughout. In addition, the Potency result in [7], in experiment [8] and in experiment [10] was “inactive” each time.
Regarding `CCCCC[C@H](O)/C=C/[C@@H]1[C@@H](C/C=C\CCCC(=O)O)[C@@H](O)C[C@H]1O`, the Potency entry in [1], in experiment [2], in [3], in experiment [4], in experiment [5] and in experiment [6] was “inactive” each time. The Potency result in experiment [7], in experiment [8], in experiment [9] and in experiment [10] was “inactive” each time.
Regarding `C[S+](CC[C@H](N)C(=O)O)C[C@H]1O[C@@H](n2cnc3c(N)ncnc32)[C@H](O)[C@@H]1O` (some centres undefined), the Potency entry in experiment [4], in experiment [6], in experiment [7] and in [10] was “inactive” throughout.
For the compound `Cc1cc(O)c2ccccc2c1O`, the Potency entry in [1], in experiment [2], in experiment [4], in experiment [5], in [6] and in experiment [7] was “inactive” throughout. Besides, the Potency entry in experiment [8], in experiment [9] and in experiment [10] was “inactive” throughout.
For the compound `O=C(O)c1ccccc1Nc1cccc(C(F)(F)F)c1`, the Potency entry in experiment [1], in [2], in [3], in [4], in experiment [5] and in experiment [6] was “inactive” each time. For the same compound, the Potency result in experiment [7], in [8], in experiment [9] and in experiment [10] was “inactive” in each case.
Turning to `NC(=O)C(c1ccccc1)(c1ccccc1)[C@@H]1CCN(CCc2ccc3c(c2)CCO3)C1`, the Potency entry in experiment [3] and in experiment [9] was “inactive” each time.
For `CC(N)C(=O)OC(C)(C)Cc1ccc(Cl)cc1` (centres undefined), the Potency entry in experiment [3], in experiment [5], in experiment [7] and in [9] was “inactive” throughout.
For the compound `COc1cc(/C=C/C(=O)CC(=O)/C=C/c2ccc(O)c(OC)c2)ccc1O`, the Potency in experiment [2] and in experiment [3] was 8.91 µM (active) throughout.
Take `Nc1c(CC(=O)O)cccc1C(=O)c1ccc(Br)cc1`: the Potency entry in experiment [1], in experiment [2], in experiment [3], in experiment [4], in experiment [5] and in [6] was “inactive” each time. The Potency result in experiment [7], in [8], in experiment [9] and in [10] was “inactive” each time.
`CCCSc1ccc2nc(NC(=O)OC)[nH]c2c1`: the Potency entry in experiment [1], in experiment [3], in experiment [4], in experiment [5], in experiment [6] and in experiment [7] was “inactive” each time. Moreover, the Potency result in [8], in [9] and in experiment [10] was “inactive” in each case.
For the compound `COC(=O)C1=C(C)NC(C)=C(C(=O)OCC(C)C)C1c1ccccc1[N+](=O)[O-]` (centres undefined), in experiment [5], the Potency was 10 µM (active).
`CCCCCC[C@@H](O)C/C=C\CCCCCCCC(=O)O`: the Potency entry in experiment [1], in [2], in experiment [3], in experiment [4], in experiment [5] and in experiment [6] was “inactive” each time. The Potency entry in experiment [7], in experiment [8] and in experiment [10] was “inactive” each time.
Regarding `O=C1CN(/N=C/c2ccc(-c3ccc([N+](=O)[O-])cc3)o2)C(=O)N1`, the Potency result in [1], in experiment [3], in experiment [4], in experiment [5], in [6] and in [8] was “inactive” in each case. For the same compound, the Potency entry in experiment [9] and in experiment [10] was “inactive” throughout. For the same compound, the Potency in experiment [2] is 4.47 µM (active).
Turning to `CN1[C@@H]2CC[C@H]1CC(OC(=O)C(CO)c1ccccc1)C2` (some centres undefined), the Potency entry in [1], in experiment [2], in [3], in experiment [4], in experiment [6] and in experiment [7] was “inactive” in each case. For the same compound, the Potency result in experiment [8], in [9] and in experiment [10] was “inactive” each time.
As for `O=C(/C=C/c1ccccc1)NCCO`, the Potency entry in experiment [1], in experiment [2], in [3], in experiment [4], in experiment [5] and in experiment [6] was “inactive” in each case. In addition, the Potency entry in experiment [7], in experiment [8], in experiment [9] and in [10] was “inactive” in each case.
As for `COc1cc(CNC(=O)CCCC/C=C/C(C)C)ccc1O`, the Potency result in [1], in [2], in experiment [3], in experiment [4], in experiment [5] and in experiment [6] was “inactive” each time. Also, the Potency result in [7], in [8] and in [10] was “inactive” in each case.
In the case of `CC1(C)[C@@H](O)CC[C@]2(C)[C@H]3C(=O)C=C4[C@@H]5C[C@@](C)(C(=O)O)CC[C@]5(C)CC[C@@]4(C)[C@]3(C)CC[C@@H]12`, the Potency result in experiment [1], in experiment [2], in experiment [3], in experiment [4], in [5] and in experiment [6] was “inactive” each time. For the same compound, the Potency result in experiment [7], in [8] and in experiment [10] was “inactive” in each case.
For the compound `O=C(O)COc1ccc(C(=O)c2cccs2)c(Cl)c1Cl`, the Potency result in experiment [1], in [2], in experiment [3], in [4], in [5] and in [6] was “inactive” throughout. For the same compound, the Potency entry in [7], in experiment [8], in experiment [9] and in experiment [10] was “inactive” throughout.
As for `Cc1nc2ccccc2n1Cc1ccc(Cl)cc1`, the Potency entry in experiment [1], in experiment [3], in experiment [6] and in experiment [10] was “inactive” each time.
Turning to `CN1[C@@H](CC(=O)c2ccccc2)CCC[C@H]1C[C@H](O)c1ccccc1`, the Potency entry in [2], in [3], in [7], in experiment [9] and in [10] was “inactive” in each case.
Take `Oc1c(Br)cc(Br)c2cccnc12`: the Potency result in experiment [1], in [2], in [3], in experiment [4], in experiment [5] and in experiment [6] was “inactive” throughout. The Potency entry in experiment [8], in experiment [9] and in [10] was “inactive” each time.
For the compound `CN1CCN(c2cc3c(nn2)Oc2ccccc2N3C)CC1`, the Potency result in experiment [1], in experiment [2], in experiment [3], in experiment [4], in [5] and in experiment [6] was “inactive” in each case. Besides, the Potency entry in experiment [7], in experiment [8] and in experiment [10] was “inactive” each time.
Consider `O=c1[nH]c2ccccc2n1CCCN1CCN(C(c2ccccc2)c2ccccc2)CC1`, for which the Potency result in experiment [7] was “inactive”.
As to `CC1OC1P(=O)(O)O` (centres undefined), the Potency entry in experiment [1], in experiment [2], in experiment [3], in experiment [4], in experiment [5] and in experiment [7] was “inactive” in each case. In addition, the Potency result in [8], in experiment [9] and in experiment [10] was “inactive” throughout.
On to `CCCC(=O)OC[C@@H](OC(=O)CCC)[C@@H](OC(=O)CCC)[C@H](Cn1c2nc(=O)[nH]c(=O)c-2nc2cc(C)c(C)cc21)OC(=O)CCC`, for which the Potency result in experiment [7], in experiment [9] and in experiment [10] was “inactive” in each case.
Take `CN1[C@@H]2CC[C@H]1CC(OC(c1ccccc1)c1ccccc1)C2` (some centres undefined): the Potency result in [3], in experiment [6] and in experiment [9] was “inactive” in each case. Also, the Potency in [5] is 12.6 µM (active).
Take `CN(C)c1ccc(C(=C2C=CC(=[N+](C)C)C=C2)c2ccccc2)cc1`: the Potency in experiment [2] is 6.31 µM (active); in [3], 11.2 µM (active); in experiment [4], 12.6 µM (active); in experiment [5], 10 µM (active); in [6], 7.08 µM (active); in experiment [8], 11.2 µM (active). Moreover, the Potency in experiment [9] was 12 µM (active). Besides, the Potency result in experiment [7] was “inactive”.
In the case of `CCCCCCOc1ccccc1C(N)=O`, the Potency entry in experiment [1], in experiment [2], in [3], in [4], in experiment [5] and in [6] was “inactive” in each case. Besides, the Potency result in experiment [7], in experiment [8], in experiment [9] and in experiment [10] was “inactive” in each case.
With `CC(=O)[C@]1(O)Cc2c(O)c3c(c(O)c2[C@@H](O[C@H]2C[C@H](N)[C@H](O)[C@H](C)O2)C1)C(=O)c1c(O)cccc1C3=O`, the Potency was 5.62 µM (active) in experiment [2]; 11.2 µM (active) in experiment [3]; 3.55 µM (active) in [6]; 15.1 µM (active) in experiment [7]; 12 µM (active) in experiment [10].
For `CC1(C)C[C@@H]1C(=O)N/C(=C\CCCCSC[C@H](N)C(=O)O)C(=O)O`, the Potency entry in experiment [1], in [2], in experiment [3], in experiment [4], in experiment [5] and in experiment [7] was “inactive” throughout. Moreover, the Potency entry in [8], in experiment [9] and in experiment [10] was “inactive” in each case.
